About 310 (18%) of roughly 1,700 compounds were called active. Not shown: some 25% with an inconclusive outcome. Many of the other results were omitted from the sample, so actives are more common in it than they were. Values without a mark were called inactive.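 The calls were made as follows: active = fluorescence change differs from the solvent-only DMSO control mean at a set confidence level in both duplicate runs; inconclusive = differs from solvent-only control mean in just one of two runs; inactive = the rest.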

From PubChem BioAssay AID1488 (Vanderbilt High Throughput Screening Facility, 2009) come the findings set out here.

Muscarinic acetylcholine receptor M1 (Rattus norvegicus), sequence (P08482 whole entry, looked up): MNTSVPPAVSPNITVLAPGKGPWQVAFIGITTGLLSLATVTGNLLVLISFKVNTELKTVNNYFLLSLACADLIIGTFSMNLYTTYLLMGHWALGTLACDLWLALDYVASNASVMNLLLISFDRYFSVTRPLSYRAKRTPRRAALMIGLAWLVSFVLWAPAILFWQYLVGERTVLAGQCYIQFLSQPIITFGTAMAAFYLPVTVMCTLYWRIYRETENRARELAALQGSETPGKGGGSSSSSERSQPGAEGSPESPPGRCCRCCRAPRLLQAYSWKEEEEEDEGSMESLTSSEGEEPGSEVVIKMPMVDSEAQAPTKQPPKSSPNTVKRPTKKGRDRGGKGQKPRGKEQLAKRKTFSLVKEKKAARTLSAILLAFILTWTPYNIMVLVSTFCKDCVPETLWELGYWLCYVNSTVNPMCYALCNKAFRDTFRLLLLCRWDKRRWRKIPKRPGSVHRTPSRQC

The assay addresses Muscarinic acetylcholine receptor M1 (Rattus norvegicus) (UniProt P08482). The experiment in a line: direct agonism at rat M1 receptor – CHO-M1 cells, Fluo-4 calcium, duplicate retest, confirmation (AID 1488).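 Also: an EC20 dose of acetylcholine follows compound addition during the same imaging run; raw fluorescence intensity difference in instrument units with no normalization to controls.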 The conditions noted are these: Fluo-4 calcium fluorescence, agonist mode, at 10 µM, actives lie on both sides.
As for `CCOc1cc(-c2nc3cc(C)ccn3c2NCC2CCCO2)ccc1O` (stereo not given), the fluorescence change (max-min) is -30.6 (active).

`O=C(Nc1nc(-c2ccc3c(c2)OCO3)cs1)c1ccncc1`: the fluorescence change (max-min) is -8.33.

On to `CCN=C1SC(CC(=O)Nc2ccc(C)cc2)C(=O)N1CC` (stereo not given), for which the fluorescence change (max-min) was -26.1 (active). As for `Cn1c(=O)c2c(nc(SCC(=O)Nc3ccccc3N3CCCCC3)n2C)n(C)c1=O`, the figure is -20.5; as for `c1cnn(-c2cc(N3CCOCC3)ncn2)c1`, -19. As for `CCc1nc(Nc2ccc3nccnc3c2)c2oc3ccccc3c2n1`, the figure is -1.32; as for `COc1cccc2c(C)c(C(=O)O)[nH]c12`, 4.27; as for `O=C(COC(=O)CCc1c[nH]c(=O)[nH]1)Nc1ccccc1Cl`, 13.2. On to `CC(NC(=O)CSc1nc2c(cc1C#N)CN(C)CC2)c1ccccc1` (stereo not given), for which the fluorescence change (max-min) is 41.3.

Take `COC(=O)c1ccc(CSc2nc3ccccc3c(=O)n2-c2cccc(OC)c2)o1`: the fluorescence change (max-min) is -9.69. For the molecule `CCOC(=O)CSc1nc2c(sc(=S)n2CCc2ccccc2)c(=O)n1Cc1ccco1`, the fluorescence change (max-min) was -34.1 (active). The result for `COc1ccccc1Cc1nc(-c2ccc(C)cc2)no1` reads -14. The result for `c1n[nH]c(NCc2ccc3c(c2)OCO3)n1` reads -9.45. On to `O=C(CSc1nc2ccccc2o1)N1CCN(c2ccc(Cl)cc2)CC1`, for which the fluorescence change (max-min) is -34.5 (active). Regarding `COc1ncnc2c1N=C1CC(C)(C)CC(N)=C1S2`, the fluorescence change (max-min) was 175 (active).

As for `COc1ccccc1N1CCN(C(=O)c2c(-c3c(Cl)cccc3Cl)noc2C)CC1`, the fluorescence change (max-min) is -19.2. As for `c1ccc2c(c1)OCC(CNc1ncnc3nc[nH]c13)O2` (stereo not given), the figure is 512 (active). `O=C(Nc1ccccc1N1CCN(C(=O)c2ccccc2)CC1)c1ccc2c(c1)OCO2`: the fluorescence change (max-min) was -2.28. As to `O=C(Cn1cc(C(=O)c2cccs2)c2ccccc21)NCc1cccs1`, the fluorescence change (max-min) is -4.9.

As to `Cc1nc(CNS(=O)(=O)c2ccc(Oc3ccccc3)cc2)cs1`, the fluorescence change (max-min) was -2.69.

On to `COc1ccc(C(C(O)C(=O)c2c[nH]c3ccccc23)N2CCN(c3ccccc3)CC2)cc1` (stereo not given), for which the fluorescence change (max-min) is -11.7. With `CC1CCCC(C)N1C(=O)CN1CCN(c2nc(-c3ccc(F)cc3)cs2)CC1` (stereo not given), the fluorescence change (max-min) was -5.14. As for `CCCN1CC=C2C(C#N)=C(N)C(C#N)(C#N)C(c3cc(OC)ccc3OC)C2C1` (stereo not given), the fluorescence change (max-min) was 85.5 (active). For the molecule `O=C1c2ccccc2-c2ncnc3c(N4CCOCC4)cc(N4CCOCC4)c1c23`, the fluorescence change (max-min) was -15.7.

On to `Cc1nn2c(c1-c1ccccc1)N=C(c1ccco1)CC2c1ccccc1` (stereo not given), for which the fluorescence change (max-min) is 21.8. As for `Cc1ccc(C(=O)COc2cccc(NC(=O)c3ccco3)c2)cc1`, the figure is 131 (active); as for `CCOc1ccc2[nH]c(=O)c(CN(Cc3nnnn3Cc3ccccc3)CC3CCCO3)cc2c1` (stereo not given), 19.2; as for `N#CC1=C(N)Oc2c(sc3ccccc23)C1c1ccco1` (stereo not given), 140 (active). Consider `CC(C)OCCCNc1ncnc2c1[nH]c1ccc(F)cc12`, for which the fluorescence change (max-min) is 51.6 (active). As for `CC(C)(C)c1cc(CN2CCN(CCC#N)CC2)cc(C(C)(C)C)c1O`, the fluorescence change (max-min) was 23.3. For `O=C(CSc1nnc(Cn2cnc3ccccc32)o1)c1ccccc1`, the fluorescence change (max-min) is -8.96.

Turning to `CCN(CC)c1ccc2cc(C(=O)O)c(=O)oc2c1`, the fluorescence change (max-min) was 153 (active). The result for `COCCNC(=O)C(c1ccc(C)o1)N(Cc1cccs1)C(=O)c1snc(C(N)=O)c1N` (stereo not given) reads -1.36; that for `Cc1cc(NC(=O)COc2ccc(Cl)cc2Cl)n(CCC#N)n1`, -3.95. The result for `O=C(O)c1ccc(COCC(F)(F)F)cc1` reads -6.5. For the molecule `COc1ccc(CCNC(=O)c2ccco2)cc1`, the fluorescence change (max-min) is -16.3. As for `O=C(NCCc1ccc2c(c1)OCCO2)c1cc2ccccc2o1`, the figure is 25; as for `C(=N\n1cnnc1)/c1cccnc1`, -17.4; as for `Cn1c(C(=O)NCCc2ccsc2)cc2c(=O)n(C)c3ccccc3c21`, -12.8. The result for `CCOC(=O)c1cc2n(c1N)-c1ccccc1C2=O` reads 1700 (active). Turning to `O=C(NCCC1=CCCCC1)C1CCN(Cc2cnn(-c3ccccc3)c2-n2cccc2)CC1`, the fluorescence change (max-min) was -25.7 (active). For `Cc1ccc2oc(=O)c3cnn(CC(=O)N4CCN(c5ccccn5)CC4)c3c2c1`, the fluorescence change (max-min) was -16.8.

Turning to `COc1ccccc1NC1=NC(c2ccc(Cl)cc2)N=C(N)N1` (stereo not given), the fluorescence change (max-min) is -28.2 (active). As for `Fc1ccc2[nH]c3c(N4CCSCC4)ncnc3c2c1`, the figure is 6.07; as for `CN1C(=O)c2ccc(NC(=O)c3c(F)c(F)c(F)c(F)c3F)cc2C1=O`, 1.53; as for `CCOc1ccc2nc(N3CCCN(C(=O)Nc4ccccc4C)CC3)c(C#N)cc2c1`, 282 (active). On to `Cc1cc2cc(CN(Cc3cccs3)Cc3nnnn3CC3CCCO3)c(=O)[nH]c2cc1C` (stereo not given), for which the fluorescence change (max-min) was 7.46. The result for `O=C(CC1Nc2ccccc2NC1=O)Nc1ccccc1` (stereo not given) reads -7.08; that for `CC(=O)OC(C)C[N+](C)(C)C` (stereo not given), 529 (active); that for `CCOc1cc(N2CCOCC2)c(OCC)cc1NC(=O)COc1cccc2cccnc12`, -14.8. For `CCN(CC)c1ccc2oc(=O)c(C)nc2c1`, the fluorescence change (max-min) is 165 (active). As for `O=C(CSc1nnc(-c2ccco2)n1Cc1ccccc1)NC(=O)NCc1ccco1`, the fluorescence change (max-min) is -3.05. As for `COc1cccc(-n2cc3c(c2-c2ccccc2)c(=O)n(C)c(=O)n3C)c1`, the figure is -22.4; as for `FC(F)(F)COc1nc(N2CCCCC2)nc(N2CCNCC2)n1`, -8.96; as for `CC(C[N+](C)(C)C)OC(N)=O` (stereo not given), 389 (active).

On to `Cc1ccc(S(=O)(=O)Nc2ccc3ncccc3c2)cc1`, for which the fluorescence change (max-min) is 17.4.

Regarding `CCOC(=O)C1CCCN(Cc2nc(N)nc(Nc3ccc(C)cc3)n2)C1` (stereo not given), the fluorescence change (max-min) is 127 (active).

For `O=C(Nc1cccc(NC(=O)N2CCN(c3ccccc3)CC2)c1)N1CCN(c2ccccc2)CC1`, the fluorescence change (max-min) is 1.01.

For the molecule `O=C(NCc1ccccn1)c1ccc2nc(-c3ccco3)c(-c3ccco3)nc2c1`, the fluorescence change (max-min) is 28.5. Consider `CC(=O)Nc1ccc(NC(=O)CN2CCCC(C)C2)c(Cl)c1` (stereo not given), for which the fluorescence change (max-min) is -10.1. As for `CCOc1ccc(NC(=O)N2CC=C(n3c(=O)[nH]c4ccccc43)CC2)cc1`, the figure is -24; as for `COc1ccc2nc(N3CCCC(O)C3)c(C#N)cc2c1` (stereo not given), 206 (active). With `O=C(c1ccccc1)c1ccc(OC(=O)N2CCCC2)cc1`, the fluorescence change (max-min) was -8.75.

Turning to `Cc1cccn2c(=O)c3cc(C#N)c(=NC(=O)c4cccnc4)n(CC4CCCO4)c3nc12` (stereo not given), the fluorescence change (max-min) is 310 (active). For `CCOc1nc(-c2ccc(OC)cc2)ccc1-c1noc(-c2cc(OC)c(OC)c(OC)c2)n1`, the fluorescence change (max-min) is -5.3.
